Experimental findings from PMC7862700, “An all-to-all approach to the identification of sequence-specific readers for epigenetic DNA modifications on cytosine” are described below.

What all share (assay): DAPPL (digital affinity profiling via proximity ligation, sequencing); 10 mM Tris-HCl pH 7.5, 50 mM NaCl, 1 mM DTT, 4% glycerol, room temperature, 30 min; GST-TFs on glutathione beads, 16-mer random dsDNA library, 0.1% formaldehyde crosslink after washing; high values mean tight binding
Details in all cases: protein: recombinant; tags: N-terminal GST; dsDNA, one strand shown

The target in one test is T1, FLI1 (Homo sapiens, UniProt Q01543 1-452).
T1 sequence: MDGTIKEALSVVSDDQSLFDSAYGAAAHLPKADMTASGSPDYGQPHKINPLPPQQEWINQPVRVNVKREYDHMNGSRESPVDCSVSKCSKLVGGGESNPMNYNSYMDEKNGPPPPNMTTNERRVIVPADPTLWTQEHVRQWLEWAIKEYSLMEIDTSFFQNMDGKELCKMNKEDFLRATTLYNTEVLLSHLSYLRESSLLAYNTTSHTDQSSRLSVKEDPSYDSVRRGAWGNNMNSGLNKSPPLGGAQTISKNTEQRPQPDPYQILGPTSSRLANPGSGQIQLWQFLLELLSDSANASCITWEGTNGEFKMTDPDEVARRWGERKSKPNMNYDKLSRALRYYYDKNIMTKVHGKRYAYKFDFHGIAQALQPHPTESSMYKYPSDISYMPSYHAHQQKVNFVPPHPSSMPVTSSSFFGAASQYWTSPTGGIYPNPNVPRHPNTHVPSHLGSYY
The method in brief:
(§1)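 Binding signal is defined as a hexamer's read frequency for one factor over its frequency for the tag-only sample. To obtain reads, GST-fused human transcription factors were expressed in yeast, captured on glutathione beads, barcoded with DNA and pooled with that sample. Pools met 200 nmole of a 16-mer random double-stranded DNA library in Tris/NaCl/DTT/glycerol buffer for 30 min at room temperature before washing, 0.1% formaldehyde crosslinking, proximity ligation (BsaI/T4 ligase, 1 h, 37 °C), PCR and Illumina NextSeq500 sequencing.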

Another test has as its target T2, ELK1 (Homo sapiens, UniProt P19419 1-428).
T2 sequence: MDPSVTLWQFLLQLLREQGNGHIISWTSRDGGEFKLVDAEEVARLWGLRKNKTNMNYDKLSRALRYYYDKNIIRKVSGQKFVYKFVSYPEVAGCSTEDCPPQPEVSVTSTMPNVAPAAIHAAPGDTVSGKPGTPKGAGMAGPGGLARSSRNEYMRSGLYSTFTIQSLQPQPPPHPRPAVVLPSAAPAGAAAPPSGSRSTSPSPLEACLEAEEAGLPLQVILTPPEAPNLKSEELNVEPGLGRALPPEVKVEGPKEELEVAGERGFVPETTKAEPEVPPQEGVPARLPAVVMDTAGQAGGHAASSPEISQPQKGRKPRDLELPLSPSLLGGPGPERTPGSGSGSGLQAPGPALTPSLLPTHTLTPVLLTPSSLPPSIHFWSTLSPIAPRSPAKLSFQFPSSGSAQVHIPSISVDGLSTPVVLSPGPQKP
The method in brief:
as §1

The target of a further test is T3, GABPA (Homo sapiens, UniProt Q06546 1-454).
T3 sequence: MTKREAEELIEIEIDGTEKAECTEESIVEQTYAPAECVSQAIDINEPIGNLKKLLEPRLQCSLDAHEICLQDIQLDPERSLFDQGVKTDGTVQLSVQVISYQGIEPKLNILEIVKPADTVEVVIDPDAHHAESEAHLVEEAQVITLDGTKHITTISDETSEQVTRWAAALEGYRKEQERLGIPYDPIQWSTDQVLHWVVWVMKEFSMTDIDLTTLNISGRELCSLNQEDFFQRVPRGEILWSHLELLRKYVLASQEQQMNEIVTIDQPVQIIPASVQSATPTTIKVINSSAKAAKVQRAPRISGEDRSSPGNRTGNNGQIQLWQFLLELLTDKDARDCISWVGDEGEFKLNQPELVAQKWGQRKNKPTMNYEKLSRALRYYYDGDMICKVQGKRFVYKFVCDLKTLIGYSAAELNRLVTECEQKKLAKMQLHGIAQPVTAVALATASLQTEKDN
In a few lines:
as §1

The target of another test is T4, ERG (Homo sapiens, UniProt P11308 1-479).
T4 sequence: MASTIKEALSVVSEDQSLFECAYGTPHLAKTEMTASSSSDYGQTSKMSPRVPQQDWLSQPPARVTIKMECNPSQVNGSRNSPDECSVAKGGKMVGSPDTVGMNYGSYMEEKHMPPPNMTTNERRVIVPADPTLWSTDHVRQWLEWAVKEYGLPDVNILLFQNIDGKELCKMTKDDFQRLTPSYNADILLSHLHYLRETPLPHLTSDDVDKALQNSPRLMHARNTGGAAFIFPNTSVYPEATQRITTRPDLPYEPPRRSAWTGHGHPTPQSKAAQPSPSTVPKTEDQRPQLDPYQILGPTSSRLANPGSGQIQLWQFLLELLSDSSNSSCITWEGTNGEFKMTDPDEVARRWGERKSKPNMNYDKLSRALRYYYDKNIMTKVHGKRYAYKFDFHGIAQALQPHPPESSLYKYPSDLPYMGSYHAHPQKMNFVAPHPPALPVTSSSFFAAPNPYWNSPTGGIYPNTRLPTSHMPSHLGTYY
In a few lines:
as §1

A further test addresses ELF1 (Homo sapiens, UniProt P32519 1-619). In a few lines: as §1
The target of the next test is T5, EHF (Homo sapiens, UniProt Q9NZC4 1-300).
T5 sequence: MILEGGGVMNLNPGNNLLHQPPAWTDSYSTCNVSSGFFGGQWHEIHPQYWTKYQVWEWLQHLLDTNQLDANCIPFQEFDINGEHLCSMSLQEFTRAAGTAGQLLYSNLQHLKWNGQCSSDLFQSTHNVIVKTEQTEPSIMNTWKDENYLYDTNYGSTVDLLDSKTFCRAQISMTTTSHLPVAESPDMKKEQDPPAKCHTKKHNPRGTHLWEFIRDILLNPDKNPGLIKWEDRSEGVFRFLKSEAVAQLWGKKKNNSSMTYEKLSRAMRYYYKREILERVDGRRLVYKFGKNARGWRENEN
In a few lines:
as §1

In a further test the target is SPI1 (Homo sapiens, UniProt P17947 1-270). The method in brief: as §1
For a further test, the target named is SPIB (Homo sapiens, UniProt Q01892 1-262). The method in brief:
as §1

Another test addresses T6, ELK3 (Homo sapiens, UniProt P41970 1-407).
T6 sequence: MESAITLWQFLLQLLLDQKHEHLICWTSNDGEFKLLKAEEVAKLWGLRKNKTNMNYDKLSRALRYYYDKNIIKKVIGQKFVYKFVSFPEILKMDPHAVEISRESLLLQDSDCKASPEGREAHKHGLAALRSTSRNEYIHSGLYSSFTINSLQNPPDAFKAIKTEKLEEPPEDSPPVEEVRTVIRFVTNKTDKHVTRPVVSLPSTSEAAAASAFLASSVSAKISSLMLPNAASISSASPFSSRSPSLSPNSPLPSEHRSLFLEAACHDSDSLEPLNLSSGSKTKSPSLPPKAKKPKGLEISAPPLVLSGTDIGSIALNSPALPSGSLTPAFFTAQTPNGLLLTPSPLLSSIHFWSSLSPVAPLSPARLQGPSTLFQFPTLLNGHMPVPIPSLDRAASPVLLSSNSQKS
In a few lines: as §1

Another test deals with T7, FEV (Homo sapiens, UniProt Q99581 1-238).
T7 sequence: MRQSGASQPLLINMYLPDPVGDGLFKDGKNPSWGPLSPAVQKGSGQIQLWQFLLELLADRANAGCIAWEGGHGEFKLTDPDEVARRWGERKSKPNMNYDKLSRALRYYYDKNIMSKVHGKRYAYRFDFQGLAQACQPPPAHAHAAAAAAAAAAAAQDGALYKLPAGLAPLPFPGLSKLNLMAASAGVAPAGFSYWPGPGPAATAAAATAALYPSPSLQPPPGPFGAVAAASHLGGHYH
In a few lines: as §1

The next test has as its target ETV5 (Homo sapiens, UniProt P41161 1-510). In a few lines:
as §1

Another test concerns the target T8, SPIC (Homo sapiens, UniProt Q8N5J4 1-248).
T8 sequence: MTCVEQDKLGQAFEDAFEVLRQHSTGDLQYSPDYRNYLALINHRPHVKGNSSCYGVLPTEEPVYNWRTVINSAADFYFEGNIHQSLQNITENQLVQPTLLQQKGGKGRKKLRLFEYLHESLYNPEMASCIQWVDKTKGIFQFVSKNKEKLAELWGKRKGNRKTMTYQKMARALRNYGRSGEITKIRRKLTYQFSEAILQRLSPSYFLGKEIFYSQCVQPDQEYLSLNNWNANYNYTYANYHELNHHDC
In a few lines:
as §1

Another test has as its target ELF4 (Homo sapiens, UniProt Q99607 1-663). In a few lines:
as §1

Another test has as its target T9, ELK4 (Homo sapiens, UniProt P28324-2 1-405).
T9 sequence: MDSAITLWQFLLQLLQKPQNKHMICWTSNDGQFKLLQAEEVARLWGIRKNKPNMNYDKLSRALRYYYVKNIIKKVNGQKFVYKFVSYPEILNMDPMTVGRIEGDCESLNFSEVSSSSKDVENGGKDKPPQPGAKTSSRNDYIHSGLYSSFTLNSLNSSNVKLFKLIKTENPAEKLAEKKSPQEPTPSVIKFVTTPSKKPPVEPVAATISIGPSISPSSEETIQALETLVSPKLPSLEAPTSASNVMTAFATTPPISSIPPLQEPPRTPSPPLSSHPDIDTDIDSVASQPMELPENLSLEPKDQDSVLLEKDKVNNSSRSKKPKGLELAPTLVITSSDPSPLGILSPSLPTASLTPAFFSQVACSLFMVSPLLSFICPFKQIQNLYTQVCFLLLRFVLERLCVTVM
The method in brief: as §1

The next test concerns the target T10, ETV2 (Homo sapiens, UniProt O00321 1-342).
T10 sequence: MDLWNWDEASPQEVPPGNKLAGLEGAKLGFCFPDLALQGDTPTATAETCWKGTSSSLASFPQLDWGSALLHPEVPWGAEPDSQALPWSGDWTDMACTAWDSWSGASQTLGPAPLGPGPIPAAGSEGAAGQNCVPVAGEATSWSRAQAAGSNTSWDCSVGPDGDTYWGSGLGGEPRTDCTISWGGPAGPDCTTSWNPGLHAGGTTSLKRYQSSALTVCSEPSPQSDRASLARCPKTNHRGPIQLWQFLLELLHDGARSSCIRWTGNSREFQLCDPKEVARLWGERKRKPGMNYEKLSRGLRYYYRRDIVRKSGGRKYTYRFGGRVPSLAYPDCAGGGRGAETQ
The method in brief: as §1

Another test has as its target T11, ELF3 (Homo sapiens, UniProt P78545 1-371).
T11 sequence: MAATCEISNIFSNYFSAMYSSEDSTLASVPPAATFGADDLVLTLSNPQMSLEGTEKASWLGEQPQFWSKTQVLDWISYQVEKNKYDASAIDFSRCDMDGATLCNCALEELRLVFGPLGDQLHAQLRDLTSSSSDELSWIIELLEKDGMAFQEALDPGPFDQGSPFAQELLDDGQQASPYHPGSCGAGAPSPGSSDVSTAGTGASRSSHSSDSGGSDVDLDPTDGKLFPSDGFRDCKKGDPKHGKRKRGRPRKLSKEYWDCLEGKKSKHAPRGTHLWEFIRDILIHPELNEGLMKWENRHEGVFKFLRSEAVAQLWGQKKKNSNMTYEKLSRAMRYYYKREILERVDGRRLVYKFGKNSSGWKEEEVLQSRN
The method in brief:
as §1

For a further test, the target named is ETV1 (Homo sapiens, UniProt P50549 1-477). The method in brief: as §1
Sequence of ETV1 (P50549 whole entry): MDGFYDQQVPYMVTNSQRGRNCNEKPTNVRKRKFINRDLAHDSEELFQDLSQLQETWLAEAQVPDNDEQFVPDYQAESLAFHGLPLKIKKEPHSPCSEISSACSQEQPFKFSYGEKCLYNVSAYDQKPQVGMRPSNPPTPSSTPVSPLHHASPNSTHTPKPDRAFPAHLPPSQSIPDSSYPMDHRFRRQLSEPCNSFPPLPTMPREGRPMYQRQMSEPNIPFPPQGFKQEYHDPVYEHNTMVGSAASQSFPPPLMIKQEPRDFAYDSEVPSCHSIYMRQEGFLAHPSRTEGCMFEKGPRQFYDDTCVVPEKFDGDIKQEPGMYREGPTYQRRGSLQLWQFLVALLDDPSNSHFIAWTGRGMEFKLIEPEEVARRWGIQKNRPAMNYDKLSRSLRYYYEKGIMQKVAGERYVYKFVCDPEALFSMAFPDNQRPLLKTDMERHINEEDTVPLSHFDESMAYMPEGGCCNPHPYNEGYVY

Sequence of SPIB (Q01892 whole entry): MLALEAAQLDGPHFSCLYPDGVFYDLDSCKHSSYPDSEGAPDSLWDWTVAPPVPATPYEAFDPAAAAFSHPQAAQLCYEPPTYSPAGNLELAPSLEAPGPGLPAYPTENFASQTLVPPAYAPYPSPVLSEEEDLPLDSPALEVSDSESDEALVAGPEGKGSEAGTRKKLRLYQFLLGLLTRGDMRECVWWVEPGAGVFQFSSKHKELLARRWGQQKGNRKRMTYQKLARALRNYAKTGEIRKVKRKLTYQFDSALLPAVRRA
Sequence of ETV5 (P41161 whole entry): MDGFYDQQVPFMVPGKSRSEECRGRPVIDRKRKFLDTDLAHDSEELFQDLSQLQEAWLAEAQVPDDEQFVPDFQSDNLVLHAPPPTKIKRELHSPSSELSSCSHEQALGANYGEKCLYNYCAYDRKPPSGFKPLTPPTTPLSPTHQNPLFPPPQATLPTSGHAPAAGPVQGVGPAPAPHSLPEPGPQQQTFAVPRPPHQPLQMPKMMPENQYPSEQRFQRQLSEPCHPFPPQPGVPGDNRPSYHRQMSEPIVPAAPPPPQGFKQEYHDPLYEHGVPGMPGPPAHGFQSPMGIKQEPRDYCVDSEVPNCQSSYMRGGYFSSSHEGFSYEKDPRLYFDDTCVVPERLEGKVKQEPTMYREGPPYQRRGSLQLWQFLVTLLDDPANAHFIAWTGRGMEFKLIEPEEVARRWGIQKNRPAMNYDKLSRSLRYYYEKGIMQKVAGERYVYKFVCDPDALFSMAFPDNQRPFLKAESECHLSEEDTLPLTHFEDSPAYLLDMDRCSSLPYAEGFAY
Sequence of ELF1 (P32519 whole entry): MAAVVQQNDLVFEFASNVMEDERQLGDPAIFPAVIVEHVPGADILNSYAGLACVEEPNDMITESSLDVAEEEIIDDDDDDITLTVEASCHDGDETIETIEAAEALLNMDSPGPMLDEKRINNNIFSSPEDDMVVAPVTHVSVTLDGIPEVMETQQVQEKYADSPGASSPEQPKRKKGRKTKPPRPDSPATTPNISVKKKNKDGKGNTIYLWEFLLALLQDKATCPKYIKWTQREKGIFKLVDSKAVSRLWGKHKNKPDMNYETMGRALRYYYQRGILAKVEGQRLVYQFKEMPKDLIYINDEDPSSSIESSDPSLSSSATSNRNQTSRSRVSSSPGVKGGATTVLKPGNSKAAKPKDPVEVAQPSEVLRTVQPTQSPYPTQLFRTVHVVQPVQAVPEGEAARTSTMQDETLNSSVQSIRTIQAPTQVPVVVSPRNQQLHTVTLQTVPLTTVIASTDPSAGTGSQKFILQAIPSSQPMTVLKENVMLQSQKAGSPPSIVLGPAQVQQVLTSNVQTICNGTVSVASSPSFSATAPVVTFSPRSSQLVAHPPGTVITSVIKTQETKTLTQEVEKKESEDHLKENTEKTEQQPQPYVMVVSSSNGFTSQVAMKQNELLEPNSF
Sequence of ELF4 (Q99607 whole entry): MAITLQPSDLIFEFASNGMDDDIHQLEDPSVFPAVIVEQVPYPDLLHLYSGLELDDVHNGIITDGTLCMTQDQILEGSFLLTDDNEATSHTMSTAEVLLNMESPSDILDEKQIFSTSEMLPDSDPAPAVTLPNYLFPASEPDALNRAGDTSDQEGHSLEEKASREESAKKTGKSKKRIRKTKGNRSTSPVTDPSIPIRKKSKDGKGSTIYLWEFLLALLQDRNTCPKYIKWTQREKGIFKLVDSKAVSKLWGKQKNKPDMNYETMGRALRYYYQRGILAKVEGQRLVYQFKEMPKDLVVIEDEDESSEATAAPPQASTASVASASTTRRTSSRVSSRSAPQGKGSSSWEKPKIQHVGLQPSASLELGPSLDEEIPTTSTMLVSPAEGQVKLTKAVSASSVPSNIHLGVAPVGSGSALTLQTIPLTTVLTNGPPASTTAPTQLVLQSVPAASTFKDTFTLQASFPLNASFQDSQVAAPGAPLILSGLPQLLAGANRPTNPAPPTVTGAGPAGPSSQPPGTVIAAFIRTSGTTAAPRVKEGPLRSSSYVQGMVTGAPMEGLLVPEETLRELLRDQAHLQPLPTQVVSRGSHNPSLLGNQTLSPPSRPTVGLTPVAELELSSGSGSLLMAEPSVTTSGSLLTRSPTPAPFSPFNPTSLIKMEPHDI

For the sequence CGCCGC, the binding signal with FLI1 is 1.35 fold enrichment (6-mer frequency, TF over GST control); in the test with ELK1, 1.1 fold enrichment (6-mer frequency, TF over GST control); with GABPA it was 1.19 fold enrichment (6-mer frequency, TF over GST control); with ERG, 1.06 fold enrichment (6-mer frequency, TF over GST control); in the test with ELF1, 1.14 fold enrichment (6-mer frequency, TF over GST control); in the test with EHF, 1.27 fold enrichment (6-mer frequency, TF over GST control). For the same sequence, the binding signal with SPI1 is 1.11 fold enrichment (6-mer frequency, TF over GST control); with SPIB it was 1.11 fold enrichment (6-mer frequency, TF over GST control); with ELK3, 1.32 fold enrichment (6-mer frequency, TF over GST control); with FEV it was 1.24 fold enrichment (6-mer frequency, TF over GST control); with ETV5 it was 1.13 fold enrichment (6-mer frequency, TF over GST control); with SPIC it was 1.22 fold enrichment (6-mer frequency, TF over GST control). The binding signal is 1.26 fold enrichment (6-mer frequency, TF over GST control) in the test with ELF4; 1.05 fold enrichment (6-mer frequency, TF over GST control) with ELK4; 1.03 fold enrichment (6-mer frequency, TF over GST control) with ETV2; 1.26 fold enrichment (6-mer frequency, TF over GST control) with ELF3; 1.29 fold enrichment (6-mer frequency, TF over GST control) in the test with ETV1.

Turning to CTGTGC, the binding signal in the test with FLI1 is 1.09 fold enrichment (6-mer frequency, TF over GST control); with ELK1, 1.18 fold enrichment (6-mer frequency, TF over GST control); in the test with GABPA it was 1.12 fold enrichment (6-mer frequency, TF over GST control); with ERG, 1.11 fold enrichment (6-mer frequency, TF over GST control); with ELF1 it was 1.14 fold enrichment (6-mer frequency, TF over GST control); with EHF it was 1.02 fold enrichment (6-mer frequency, TF over GST control). Besides, the binding signal in the test with SPI1 is 1.02 fold enrichment (6-mer frequency, TF over GST control); with SPIB, 1.13 fold enrichment (6-mer frequency, TF over GST control); in the test with ELK3, 1.09 fold enrichment (6-mer frequency, TF over GST control); with FEV it was 1.03 fold enrichment (6-mer frequency, TF over GST control); with ETV5, 1.17 fold enrichment (6-mer frequency, TF over GST control); in the test with SPIC it was 1.27 fold enrichment (6-mer frequency, TF over GST control). The binding signal in the test with ELF4 was 1.21 fold enrichment (6-mer frequency, TF over GST control); with ELK4, 1.12 fold enrichment (6-mer frequency, TF over GST control); with ETV2 it was 1.25 fold enrichment (6-mer frequency, TF over GST control); in the test with ELF3 it was 1.08 fold enrichment (6-mer frequency, TF over GST control); in the test with ETV1, 1.12 fold enrichment (6-mer frequency, TF over GST control).
